The list is not random: actives were taken first. Their share in the collection is about 2.1%.
U2OS ROS induce – ROS inducers in U2OS cancer cells, primary screen, cell-based, H2DCF-DA fluorescence | ROS induction (% of piperlongumine), % at 10 µM | U2OS ROS induction | 46,000 compounds, 2% hits; in the data active means ROS induction above about 79%, passing the limit was not always enough; inconclusive means no clear call, values can overlap the other calls
YB-1 expression – inhibitors of YB-1 gene expression, primary screen, cell-based, fluorescence. U2OS, qRT-PCR YB-1 vs CDIP delta delta Cp, 16 h; active compounds read high; zero = DMSO, each unit about twofold. delta delta Cp (YB-1 minus CDIP) (test concentration not listed). 30,000 compounds, 0.37% hits;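 active means delta delta Cp rounded down to an integer at or above 3, about 3 SD of DMSO wells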;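 further: higher means less YB-1 transcript or more CDIP transcript relative to DMSO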
A number is an active result; . = inactive; ? = inconclusive; / = no result shown.

SMILES | U2OS ROS induce | YB-1 expression
COc1ccc(S(=O)(=O)Nc2ccc3c(c2)CC(=O)N([C@H](C)CO)C[C@@H](C)[C@H](CN(C)CC2CC2)O3)cc1 | . | 3.2
C[C@@H]1CN([C@@H](C)CO)C(=O)c2cccc(NC(=O)Nc3ccccc3)c2O[C@H]1CN(C)Cc1ccc(Oc2ccccc2)cc1 | 105 | .
CCOC(=O)c1c(CN(C)C)n(-c2ccccc2)c2cc(Br)c(OC)cc12 | 237.8 | .
C=CCNc1ncnc2c1c(-c1ccccc1)cn2-c1cccc(C(F)(F)F)c1 | . | /
CC1CCc2c(sc3ncnc(NCCCOC(C)C)c23)C1 (stereo unspecified) | . | /
O=C(COc1ccc(S(=O)(=O)N2CCOCC2)cc1)Nc1ccccc1 | . | /
Cc1cc(C(=O)Nc2cccc3c2O[C@@H](CN(C)Cc2ccc(Oc4ccccc4)cc2)[C@H](C)CN([C@@H](C)CO)C3=O)n(C)n1 | 117 | .
COc1cc(N)c(C#N)cc1OC | . | /
C[C@@H]1CN([C@@H](C)CO)C(=O)c2cc(NC(=O)Nc3ccc4c(c3)OCO4)ccc2O[C@@H]1CN(C)C(=O)Nc1ccc(C(F)(F)F)cc1 | 227.2 | .
O=C(Nc1ccc(N2CCOCC2)cc1)c1cnc2ccccc2n1 | . | /
O=C(/C=N/O)Nc1cc(C(F)(F)F)cc(C(F)(F)F)c1 | . | .
Cc1ccc(C(=O)Nc2ccccc2C(=O)N2CCN(c3ccccc3)CC2)cc1S(=O)(=O)N1CCCCC1 | 144 | /
COc1ccc(C)cc1NC(=O)CSc1nnc(-c2ccc(C(C)(C)C)cc2)n1C | 93 | /
COc1ccc(Cn2nnc3c(=O)[nH]c(C4CCCN(S(=O)(=O)c5ccccc5)C4)nc32)cc1 (stereo unspecified) | 139 | /
O=C(NC1CCCc2ccccc21)c1cnn(-c2ccccc2)c1-n1cccc1 (stereo unspecified) | . | /
CCC(Sc1nncn2c1cc1oc(C)cc12)C(=O)NCc1ccc(C)cc1 (stereo unspecified) | . | /
CCOc1ccc2nc(N3CCCC(C(=O)Nc4ccc(C)cc4Cl)C3)sc2c1 (stereo unspecified) | . | /
C=C1C(=O)O[C@@H]2C[C@H](C)[C@@H]3CC(=O)C(C)=C3C[C@H]12 | 93 | .
CN(C)/C=N/c1nnc(SCC(=O)c2ccc(F)cc2)s1 | . | /
Clc1ccc(-c2csc3ncnc(NCCN4CCOCC4)c23)cc1 | 139 | /
COc1cc2oc(-c3ccccc3)cc(=O)c2c(O)c1OC | . | .
CCn1c(SCC(=O)N2CCN(c3ccccc3)CC2)nnc1-c1cc2cc(Cl)ccc2o1 | . | /
COCCOC(=O)N1C(=O)[C@@]2(c3cc(C#Cc4ccc(OC)cc4)ccc31)[C@H](C(N)=O)[C@H]1C(=O)O[C@H](c3ccccc3)[C@H](c3ccccc3)N1[C@@H]2c1ccccc1OCCO | . | 9.5
C[C@@H]1CN([C@@H](C)CO)C(=O)c2cccc(NC(=O)CCCCCC(=O)Nc3ccccc3N)c2O[C@@H]1CN(C)Cc1ccccc1 | . | .
CCOC(=O)c1c(C(C)(C)C)oc2ccc(OCC(=O)OC)cc12 | . | .
SMILES | U2OS ROS induce | YB-1 expression
COc1ccc(/C=C2\OC(=S)N(C)C2=O)cc1 | . | /
CC1CCCCN1CCCNC(=O)Cn1cccc1C(=O)c1ccccc1 (stereo unspecified) | . | /
Oc1c(C(Nc2cccc(Cl)c2)c2cccnc2)ccc2cccnc12 (stereo unspecified) | . | .
CN(C)C(=O)c1cccc2c1-c1ccccc1C2=O | . | .
C=CCN1C(=O)[C@@]2(O[C@@H](CCn3cc(CCO)nn3)[C@H]([Si](C)(C)c3ccc(OC)cc3)[C@H]2C)c2cc(N3CCOC3=O)ccc21 | . | .
NC(=O)C1CCN(C(=O)c2cnn(-c3ccccc3)c2-n2cccc2)CC1 | . | /
O=C(NC1CCS(=O)(=O)C1)c1c(Cl)cccc1Cl (stereo unspecified) | . | /
C[C@@H]1CN([C@@H](C)CO)C(=O)c2cccc(NC(=O)CCCCCC(=O)Nc3ccccc3N)c2O[C@H]1CN(C)CC1CCCCC1 | 82 | .
C[C@@H]1CN([C@@H](C)CO)C(=O)CCCn2nncc2CO[C@@H]1CN(C)C(=O)Nc1ccc(C(C)(C)C)cc1 | 113.6 | .
COC(=O)C1=C(C)N=C2SCCC(=O)N2C1c1ccccc1 (stereo unspecified) | . | /
CCC(=O)Oc1ccc(/C=C/c2ccccc2)cc1OC | . | /
C[C@H](CO)N1C[C@H](C)[C@@H](CN(C)C(=O)Nc2ccc(C(C)(C)C)cc2)OCc2cnnn2CCCC1=O | . | .
COc1cc2c(cc1OC)CN(S(=O)(=O)c1c(C)nn(C)c1C)CC2 | . | /
COc1ccc(S(=O)(=O)Nc2ccc3c(c2)CC(=O)N([C@H](C)CO)C[C@@H](C)[C@@H](CN(C)CC2CC2)O3)cc1 | . | .
CC1=C2CCC(C(=O)O)=CC2C(C(C)C)CC1 (stereo unspecified) | . | .
C[C@H]1CN([C@@H](C)CO)C(=O)c2cc(NC(=O)Cc3cn(C)c4ccccc34)ccc2O[C@H]1CN(C)Cc1ccc(Oc2ccccc2)cc1 | . | .
Cc1oc2ccccc2c1CNC(N)=O | . | /
COCCOC(=O)N1C(=O)[C@@]2(c3cc(C#Cc4ccc(OC)cc4)ccc31)[C@H](C(N)=O)[C@H]1C(=O)O[C@H](c3ccccc3)[C@H](c3ccccc3)N1[C@@H]2c1ccc(OCCO)cc1 | . | .
Cc1nnsc1-c1onc(C)c1C(N)=O | . | /
CCC(C(=O)Nc1cccc(C)c1C)n1nc(C)c2sc3ccccc3c2c1=O (stereo unspecified) | . | /
C[C@@H]1O[C@@H](Oc2cc(O)c3c(=O)c(-c4ccc(O)cc4)coc3c2)[C@H](O)[C@H](O)[C@H]1O | . | 3.88
COc1cc(C(=O)Nc2ccc(Oc3ncnc4sc(C)c(C)c34)cc2)cc(OC)c1OC | 104.3 | /
O=C(Nc1ccc([N+](=O)[O-])cc1O)Nc1ccccc1Br | . | 3.04
C[C@@H]1CN([C@H](C)CO)C(=O)Cc2cc(NC(=O)Cc3ccccc3)ccc2O[C@H]1CN(C)CC1CCCCC1 | 79.5 | .
C[C@@H]1CN([C@H](C)CO)C(=O)Cc2cc(N(C)C)ccc2O[C@@H]1CN(C)C(=O)NC1CCCCC1 | 108 | .
SMILES | U2OS ROS induce | YB-1 expression
COCCN1C(=O)/C(=C/c2cn(CC(=O)OC)c3ccccc23)C(=O)N(c2ccccc2)C1=O | 93.0 | .
COc1ccc(NC(=O)N(C)C[C@H]2Oc3ccc(NS(=O)(=O)c4ccc(OC)cc4)cc3CC(=O)N([C@H](C)CO)C[C@H]2C)cc1 | 81 | .
CN1CCC(N(C)Cc2ccc(-c3ccccc3[N+](=O)[O-])o2)CC1 | . | /
C[C@@H]1CCCCO[C@H](CN(C)C(=O)Nc2cccc3ccccc23)[C@@H](C)CN([C@H](C)CO)C(=O)c2cc(NS(=O)(=O)c3ccccc3)ccc2O1 | . | .
CCCOc1ccc(Br)cc1/C=C1\NC(=S)NC1=O | . | /
Cc1nccc2[nH]c(=O)c(C(=O)NCc3ccc(Cl)cc3)cc12 | . | /
